# Screening results (PubChem)
# HCMV antiviral – blocks human cytomegalovirus replication; HFF cells, HCMV-luciferase reporter, 72 h; active compounds read low; activity change, negative = inhibition, % at 57.5 µM; 410,000 compounds, 4.5% hits; AID 1259415; in the data active = activity change below about -60%; inconclusive = no clear call, values can overlap the other calls; inactive = above about -39%
#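 After 16 h attachment at 37C, HFF cells received test compound and HCMV-luciferase (1 PFU/cell); reporter luminescence read 72 h later, data normalized against buffer-only and known inhibitor Salinomycin.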
# Marburg entry inh – inhibitors of Marburg virus binding or cell entry; Marburg virus pseudotyped entry inhibition, cell reporter; Potency, µM (doses to about 37.8 µM), for inactives: at the top dose activity change, negative = inhibition, actives largely listed as inhibitors; 300,000 compounds, 1.8% hits; AID 540276; calls by dose curve; tested in HEK293 cells; note: potency is the fitted concentration of half-maximal effect
# VACV mCherry inh – vaccinia inhibition (mCherry reporter) | Vaccinia virus mCherry reporter infection, fluorescence | Potency, µM (doses to about 36.5 µM), for the others: at the highest dose activity change, negative = inhibition, most hits filed as inhibitors | 310,000 compounds, 0.63% hits; calls by dose curve; tested in A549 cells; note: potency is the fitted concentration of half-maximal effect; nearly all actives have a fitted effect of over 35% in size
# HCV inhibitor – inhibitors of hepatitis C virus infection | Huh7.5.1 HCVcc-Cre infection, luciferase reporter, 44 h | 340,000 compounds, 3.4% hits | AID 651820 | Potency, µM (titrated, usually from 41.8 µM), inactives show at the top dose activity change, negative = inhibition, actives largely listed as inhibitors; active = well fitted inhibition curve with a large enough effect; inconclusive = small, poorly fitted or top-dose-only effect, or another doubt; inactive = no such curve, though single readings can be large or run the other way; note: potency is the fitted concentration of half-maximal effect
#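 Compounds are dispensed onto cells plated 4 h earlier at 1,000 per well, with HCVcc-Cre virus (about 0.5 moi) added next. Following 44 h of culture, luminescent signal is measured for 15 sec after 15 min with substrate at room temperature.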
# Lassa entry inh – blocks Lassa virus binding to or entry into cells | 300,000 compounds, 1.2% hits | Lassa virus pseudotype entry inhibition, cell reporter | AID 540256 | Potency, µM (highest dose often 37.9 µM), inactives show at the top dose activity change, negative = inhibition, hits mostly inhibitors; calls by dose curve; tested in HEK293 cells; note: potency is the fitted concentration of half-maximal effect; nearly all actives have a fitted effect of over 50% in size
# Vaccinia Venus – inhibitors of vaccinia virus (Venus reporter). Vaccinia virus Venus reporter expression, fluorescence. Potency, µM (titrated, usually from 36.5 µM), for the others: top-dose activity change, negative = inhibition, hits mostly inhibitors. 330,000 compounds, 0.46% hits. AID 720580; calls by dose curve; tested in A549 cells; note: potency is the fitted concentration of half-maximal effect; nearly all actives have a fitted effect of over 30% in size
# Numbers without * were called inactive; i = inactive; ? = inconclusive; · = no result shown; ! = not confirmed by another sample; [ ] = dose if it differs, or a comment. The list is not random: actives were taken first. Their share in the collection is about 7.8%. % is set by controls: 0 for no effect and ±100 for the full control effect.
SMILES,HCMV antiviral,Marburg entry inh,VACV mCherry inh,HCV inhibitor,Lassa entry inh,Vaccinia Venus
COc1ccc2nc3oc(C(=O)N4CCN(c5cc(C)ccc5C)CC4)cc3cc2c1,50,18%[46.1 µM],i,·,?,-11%
COc1ccc(Cl)cc1NC(=O)C1CCCN(c2ncnc3onc(C)c23)C1 (stereo not given),-77*,·,-22%,·,-16%[46.1 µM],-11%
CC1(C)CC[C@]2(C(=O)n3ccnc3)CC[C@]3(C)[C@H](C(=O)C=C4[C@@]5(C)C=C(C#N)C(=O)C(C)(C)[C@@H]5CC[C@]43C)[C@@H]2C1,-101*,2.5µM*,-3%,?,2.5µM*,-16%
Cc1nn(-c2ccccc2)c(C)c1/C=N/n1c(-c2ccc(Cl)cc2)n[nH]c1=S,?,-21%,-13%,-22%,?,3%
COc1cc(CN2CCC3(CCC(CNC(=O)c4ccco4)O3)CC2)ccc1O (stereo not given),·,·,i,·,·,-5%
Cc1ccc2cc(CNCc3cccc4ccccc34)c(N3CCC(O)CC3)nc2c1,·,·,-12%,·,·,-2%
Cc1cc(N2CCN(C)CC2)nc2ccc(NC(=O)CCC(=O)N3CCN(c4ccc([N+](=O)[O-])cc4)CC3)cc12,-64*,?,?,11µM*,-7%[46.1 µM],-29%
COc1ccc(C(=O)OCC(=O)NC23CC4CC(CC(C4)C2)C3)c(O)c1,-27,·,?,·,·,-27%
O=C(CCN1C(=O)C2CCCCC2C1=O)Nc1nc2ccc(F)cc2s1 (stereo not given),80,?,-2%,4%,11µM*,-6%
CC(=O)Nc1ccc2cc3ccc(NC(C)=O)cc3nc2c1,-98*,·,·,-4%,·,·
CC(=O)c1ccc(C(=O)N2CCCC(c3nc(SCc4ccccn4)ncc3C)C2)cc1 (stereo not given),·,·,-29%,·,·,-20%
CC1(Oc2ccc(Cl)cc2)CCN(Cc2ccc(-c3ccccn3)cc2)C1 (stereo not given),-82*,·,-4%,·,·,-2%
CCOC(=O)C(C)CC(C)C(=O)N1CCOCCOCCN(C(=O)C(C)CC(C)C(=O)OCC)CCOCC1 (stereo not given),37,-10%,·,-4%,0%,·
Cn1c(=O)n(C)c2cc(N3CCOCC3)c(NS(=O)(=O)c3cccc(C#N)c3)cc21,9,·,-8%,·,-18%[46.1 µM],-9%
COC(=O)c1ccc(CN2CCOc3ccc(CN4CCC(O)(c5cccnc5)CC4)cc3C2)cc1,·,·,-26%,·,·,-26%
Cc1nn(C(C)C(=O)Nc2cccc(F)c2)c(=O)c2c1sc1ccccc12 (stereo not given),-13,5%[46.1 µM],i,·,19%[46.1 µM],-5%
O=C(CCSCc1ccccc1Cl)NCCc1ccccc1,0,·,-2%,·,12%[46.1 µM],5%
CSc1ccc(/C=C/c2nc3ccccc3n2S(=O)(=O)c2cccc(Cl)c2)cc1,-65*,-18%[46.1 µM],?,·,?,-30%
COc1cccc(CNC(=O)CN2C(=O)COc3ccc(S(=O)(=O)Nc4ccccc4)cc32)c1,7,·,-14%,·,18%[46.1 µM],-11%
CCCCSCCCNC(=O)c1cc(-c2cccnc2)nc2ccc(S(=O)(=O)N3CCC(C)CC3)cc12,20,·,-6%,·,25%[46.1 µM],1%
O=C(COc1ccc(F)cc1)Nc1ccc(C(=O)OCc2cc(=O)n3nc(C4CC4)sc3n2)cc1,7,·,-10%,·,4%[46.1 µM],-9%
COc1ccccc1-c1sc2cc3c(cc2c1C#CC1(O)CCCCC1)OCO3,-23,·,i,?,·,-21%
COc1ccc(C(=O)Nc2nc(-c3ccccc3)c(C(C)=O)s2)c(OC)c1,13,?,-8%,13µM*,·,1%
CCN(C(=O)c1cc2c(s1)-c1ccccc1S(=O)(=O)C2)c1cc(OC)ccc1OC,1,·,-14%,10µM*,·,-11%
CCc1nc(SCC(=O)N2CCCc3ccccc32)c2oc3ccccc3c2n1,-19,?,·,11µM*,18µM*,·
SMILES,HCMV antiviral,Marburg entry inh,VACV mCherry inh,HCV inhibitor,Lassa entry inh,Vaccinia Venus
C[C@H]1[C@@H](NS(=O)(=O)c2cc(Cl)cc(Cl)c2)CC[C@@]23CCCN2C(=O)CCC[C@@H]13,-5,·,·,·,·,·
Cc1cccc2[nH]c3c(N4CCC5(CC4)OCCO5)ncnc3c12,-16,?,·,8.9µM*,-23%,·
O=c1ccn([C@@H]2O[C@H](COP(=O)(O)O)[C@@H](O)[C@H]2O)c(=O)[nH]1,·,·,i,·,·,-12%
CCOC(=O)c1sc(=S)n(-c2ccc(OC)cc2)c1C,25,11%[46.1 µM],i,5%,-15%,-8%
COC(=O)c1sc(=S)n(-c2cc(F)ccc2F)c1N,-106*,-3%,·,4%,-6%,·
COc1ccc(C(C(=O)NC2CCCC2)N(C(=O)c2ccco2)c2ccc3c(c2)OCO3)cc1OC (stereo not given),-75*,-1%,·,3%,-2%,-18%
Cc1ccc(-c2cc(-c3ccc(C)cc3)[n+](-c3ccccc3)c(-c3ccc(C)cc3)c2)cc1,·,·,?,25µM*,·,3.5µM*
O=C(NCc1ccccc1)c1c(Cl)nc(Cl)c(Cl)c1Cl,-84*,?,-9%,13µM*,-26%,?
CCNc1nc(NC(C)C)nc(N(C#N)CCOc2ccc(Cl)cc2Cl)n1,34,-21%,·,5µM*,1%,·
COc1ccc2c(c1)/C(=C/c1cnc[nH]1)C(=O)N2,-97*,?,3.5µM*,?,?,7.1µM*
COC(=O)[C@@]1(C#N)CC(=O)N([C@@H](C)c2ccccc2)[C@H]1c1ccc(OC)cc1,-3,·,·,·,·,·
O=C(Nc1nc2ccccc2[nH]1)c1ccccc1F,-79*,0.32µM*,14%,-18%,0.28µM*,-20%
COC(=O)c1ccc(Cl)cc1NC(=O)Nc1nnc(N(C)Cc2ccccc2)s1,-5,-1%[46.1 µM],-8%,·,-4%[46.1 µM],2%
O=C(COC(=O)CCc1ccc(S(=O)(=O)N2CCOCC2)cc1)Nc1ccc(Cl)cn1,26,0.79µM*!,-11%,10%,-2%,-7%
CCCCCCc1cc2cc(S(=O)(=O)c3ccc(F)cc3)c(=O)oc2cc1O,28,1%,-9%,11%,-2%,-8%
COc1ccc(NC(=O)C2Cc3c(-c4cccc(F)c4)ccnc3O2)cc1OC (stereo not given),-76*,·,-3%,·,·,-20%
CCN(CC)C(=O)[C@H]1CC(CC(=O)NCc2cccc(C(F)(F)F)c2)C(=O)N2CCc3c([nH]c4ccccc34)[C@]12C (stereo not given in full),-25,·,-13%,13µM*,·,-22%
Clc1ccc(-c2noc(CSc3nnc(-c4ccncc4)n3-c3ccccc3)n2)cc1,-101*,?,·,4µM*,-28%,·
CCOc1ccccc1N1Cc2cc(C)c(C)cc2C1,3,·,-21%,?,·,-9%
O=C1C(n2ccc3ccccc32)c2ccccc2N1Cc1ccc(C(F)(F)F)cc1 (stereo not given),21,·,·,·,·,·
COc1ccc(CNC(=O)CN(c2ccc(OC)cc2)S(=O)(=O)c2c(C)[nH]c(=O)[nH]c2=O)cc1,-19,7%[46.1 µM],-19%,20%,29%[46.1 µM],-1%
